Pf apPOL block: Pf-apPOL DNA polymerase inhibition. AID 1794808. inhibition, % at 10 µM. Recombinant Pf-apPOL, molecular beacon fluorescence, 1.5 h. actives 0.25% (n = 210,000)
mHTT-CaM PPI inh: mHTT-calmodulin interaction abrogation | actives 3.6% (n = 190,000) | AlphaScreen His-mHTT/GST-CaM binding, luminescence | inhibition, % at 15 µM
Target sequence (P42858 whole entry, looked up, change not shown): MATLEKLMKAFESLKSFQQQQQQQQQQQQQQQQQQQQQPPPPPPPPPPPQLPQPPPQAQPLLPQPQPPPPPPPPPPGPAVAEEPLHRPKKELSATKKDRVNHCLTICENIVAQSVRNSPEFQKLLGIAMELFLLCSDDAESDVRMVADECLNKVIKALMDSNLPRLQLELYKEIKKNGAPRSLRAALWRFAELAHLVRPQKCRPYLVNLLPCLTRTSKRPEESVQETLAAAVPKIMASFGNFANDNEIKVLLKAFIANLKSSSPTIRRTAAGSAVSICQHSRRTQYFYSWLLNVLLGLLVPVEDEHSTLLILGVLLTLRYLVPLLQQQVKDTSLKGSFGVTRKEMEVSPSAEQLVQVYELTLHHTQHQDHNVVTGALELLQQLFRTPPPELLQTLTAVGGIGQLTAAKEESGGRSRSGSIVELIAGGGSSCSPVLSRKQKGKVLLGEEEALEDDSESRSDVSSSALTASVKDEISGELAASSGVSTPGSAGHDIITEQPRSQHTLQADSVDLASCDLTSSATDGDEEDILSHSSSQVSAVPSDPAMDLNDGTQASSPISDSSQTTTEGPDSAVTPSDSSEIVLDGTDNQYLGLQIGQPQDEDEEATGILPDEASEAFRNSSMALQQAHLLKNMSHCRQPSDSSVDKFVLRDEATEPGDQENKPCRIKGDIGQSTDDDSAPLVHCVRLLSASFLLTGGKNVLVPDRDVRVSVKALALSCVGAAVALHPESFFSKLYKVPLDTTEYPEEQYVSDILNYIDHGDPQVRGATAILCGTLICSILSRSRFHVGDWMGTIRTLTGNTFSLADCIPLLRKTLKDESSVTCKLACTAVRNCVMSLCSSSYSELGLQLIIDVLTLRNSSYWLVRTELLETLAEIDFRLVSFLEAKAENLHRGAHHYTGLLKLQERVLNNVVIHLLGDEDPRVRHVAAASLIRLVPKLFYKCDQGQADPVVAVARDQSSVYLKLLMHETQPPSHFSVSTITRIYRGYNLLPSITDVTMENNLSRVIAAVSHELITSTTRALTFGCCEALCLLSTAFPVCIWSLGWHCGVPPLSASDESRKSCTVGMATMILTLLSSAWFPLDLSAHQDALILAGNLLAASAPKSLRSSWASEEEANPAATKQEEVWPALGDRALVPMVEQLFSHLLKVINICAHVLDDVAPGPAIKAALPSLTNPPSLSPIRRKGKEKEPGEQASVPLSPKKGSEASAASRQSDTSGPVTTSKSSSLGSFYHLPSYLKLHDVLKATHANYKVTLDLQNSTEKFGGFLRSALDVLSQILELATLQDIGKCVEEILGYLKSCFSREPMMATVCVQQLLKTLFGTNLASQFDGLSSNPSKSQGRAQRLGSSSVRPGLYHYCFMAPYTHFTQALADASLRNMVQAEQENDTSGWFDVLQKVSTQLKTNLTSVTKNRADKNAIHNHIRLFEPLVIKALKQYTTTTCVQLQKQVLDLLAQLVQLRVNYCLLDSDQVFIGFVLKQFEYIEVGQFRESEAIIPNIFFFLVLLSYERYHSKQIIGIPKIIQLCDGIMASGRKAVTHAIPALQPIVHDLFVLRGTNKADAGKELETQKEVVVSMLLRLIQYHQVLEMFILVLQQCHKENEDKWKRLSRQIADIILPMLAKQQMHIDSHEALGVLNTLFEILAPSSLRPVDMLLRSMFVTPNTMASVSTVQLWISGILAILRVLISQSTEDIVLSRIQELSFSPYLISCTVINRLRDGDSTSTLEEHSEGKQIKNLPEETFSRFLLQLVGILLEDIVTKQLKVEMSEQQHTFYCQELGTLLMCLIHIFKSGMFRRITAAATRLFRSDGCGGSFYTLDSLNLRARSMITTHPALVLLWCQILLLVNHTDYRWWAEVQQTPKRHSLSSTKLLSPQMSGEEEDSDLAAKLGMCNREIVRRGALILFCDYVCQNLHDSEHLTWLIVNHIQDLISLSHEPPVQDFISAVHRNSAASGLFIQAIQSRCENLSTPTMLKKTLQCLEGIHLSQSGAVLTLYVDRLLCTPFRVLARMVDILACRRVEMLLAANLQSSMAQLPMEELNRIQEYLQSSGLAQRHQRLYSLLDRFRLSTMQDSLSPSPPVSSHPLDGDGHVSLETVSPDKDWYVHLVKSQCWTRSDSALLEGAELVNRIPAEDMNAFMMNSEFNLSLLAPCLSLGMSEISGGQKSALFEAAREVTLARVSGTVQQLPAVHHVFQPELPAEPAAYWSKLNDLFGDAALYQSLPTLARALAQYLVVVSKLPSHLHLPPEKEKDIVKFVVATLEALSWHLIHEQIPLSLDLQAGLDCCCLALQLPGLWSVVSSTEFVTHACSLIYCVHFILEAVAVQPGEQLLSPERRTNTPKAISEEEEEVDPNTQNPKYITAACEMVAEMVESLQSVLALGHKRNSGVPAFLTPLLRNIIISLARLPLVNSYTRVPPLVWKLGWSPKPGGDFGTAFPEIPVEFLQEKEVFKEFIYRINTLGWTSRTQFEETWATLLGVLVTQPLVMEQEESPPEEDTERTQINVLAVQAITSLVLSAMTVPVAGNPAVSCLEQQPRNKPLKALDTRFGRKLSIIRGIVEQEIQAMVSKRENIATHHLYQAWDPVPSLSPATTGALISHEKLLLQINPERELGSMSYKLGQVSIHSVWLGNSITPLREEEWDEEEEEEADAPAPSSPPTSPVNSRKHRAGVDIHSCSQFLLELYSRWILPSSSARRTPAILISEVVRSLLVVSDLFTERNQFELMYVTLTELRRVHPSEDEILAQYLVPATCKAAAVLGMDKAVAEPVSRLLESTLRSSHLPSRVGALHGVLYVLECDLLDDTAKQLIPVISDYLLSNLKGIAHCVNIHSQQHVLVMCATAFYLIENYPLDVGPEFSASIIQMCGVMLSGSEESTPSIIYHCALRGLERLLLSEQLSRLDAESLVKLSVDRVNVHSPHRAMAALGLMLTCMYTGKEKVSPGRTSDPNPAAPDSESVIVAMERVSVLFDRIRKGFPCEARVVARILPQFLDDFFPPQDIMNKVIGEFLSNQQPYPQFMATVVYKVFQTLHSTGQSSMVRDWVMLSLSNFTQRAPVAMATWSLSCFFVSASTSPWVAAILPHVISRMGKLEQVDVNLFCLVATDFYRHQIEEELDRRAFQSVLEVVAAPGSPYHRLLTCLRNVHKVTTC
Numbers stand for hits. Hits are enriched below; roughly 3.6% of the tested compounds scored in any of these assays. No stated cut-off is given here; in the data, active means inhibition above about 50%; inactive means the rest.

CC1C(=O)N(Cc2cn(Cc3ccco3)nn2)CCS(=O)(=O)N1Cc1ccc(-c2ccc(F)nc2)cc1 (centres undefined) was read as Pf apPOL block inactive and mHTT-CaM PPI inh inactive.
For COc1ccc(C(=O)O/N=C2\C=C(C(C)C)C(=O)C=C2C)cc1Br the results were Pf apPOL block inactive and mHTT-CaM PPI inh active.
CCCCN(CCCC)S(=O)(=O)c1ccc(C(=O)Nc2nnc(C)o2)cc1 was read as Pf apPOL block inactive and mHTT-CaM PPI inh 58.
`CCCn1cnnc1C1CCN(C(=O)Cc2ccsc2)CC1` gave Pf apPOL block inactive and mHTT-CaM PPI inh inactive.
For O=c1[nH]c2ccc(S(=O)(=O)NCc3ccco3)cc2s1 the results were Pf apPOL block inactive and mHTT-CaM PPI inh inactive.
Screening COc1cccc(-c2cn3c(n2)N(C(=O)Cc2cccs2)CCC3)c1 returned Pf apPOL block inactive and mHTT-CaM PPI inh 82.4.
Screening CC(=O)Nc1ccc2c(c1)C1C=CCC1C(C(=O)O)N2 (centres undefined) returned Pf apPOL block inactive and mHTT-CaM PPI inh 89.
Screening CN1CCCN(C(=O)c2ccc(-c3cncnc3)nc2)CC1 returned Pf apPOL block inactive and mHTT-CaM PPI inh inactive.
`Cc1ccc(-n2[nH]c3c(cnc4ccc(C(=O)NC5CCCC5)cc43)c2=O)cc1C` gave Pf apPOL block inactive and mHTT-CaM PPI inh inactive.
For CCCn1c(=N)c(C(=O)NCC)cc2c(=O)n3ccccc3nc21 the results were Pf apPOL block inactive and mHTT-CaM PPI inh inactive.
O=[N+]([O-])c1ccc(N2N=C(c3ccccc3)CC2c2ccccc2O)cc1 (centres undefined) was read as Pf apPOL block inactive and mHTT-CaM PPI inh 99.0.
CCOc1cccc2c1OC(c1cc(OC)ccc1OC)N1N=C(c3ccco3)CC21 (centres undefined) was read as Pf apPOL block inactive and mHTT-CaM PPI inh inactive.
For O=C1[C@H]2CCC=C[C@H]2[C@H](c2ccccc2Br)N1Cc1ccccc1 the results were Pf apPOL block inactive and mHTT-CaM PPI inh inactive.
Screening CCCN1C(=O)C(CC(=O)N2CCCCC2)Sc2ncccc21 (centres undefined) returned Pf apPOL block inactive and mHTT-CaM PPI inh inactive.
COc1cccc(C(=O)N2CCC(C(=O)NCc3csc(-c4cccs4)n3)CC2)c1 was read as Pf apPOL block inactive and mHTT-CaM PPI inh inactive.
`CCNC(=O)c1nc(N(C)C)c2c(C)scc2n1` gave Pf apPOL block inactive and mHTT-CaM PPI inh inactive.
Cc1ccc(CNC(=O)C2CN(C(=O)c3cccs3)CC23CCCCC3)o1 (centres undefined) was read as Pf apPOL block inactive and mHTT-CaM PPI inh inactive.
Screening Cc1ccc(C)c(NC(=O)c2c(C)cc(Cl)nc2Cl)c1 returned Pf apPOL block inactive and mHTT-CaM PPI inh inactive.
For CC(C)C(=O)NC1CCc2[nH]c3cc(Cl)cc(Cl)c3c2C1 (centres undefined) the results were Pf apPOL block inactive and mHTT-CaM PPI inh 68.2.
For Cc1ccccc1-c1cc2c(c3c1ccn3C)C1CCC2O1 (centres undefined) the results were Pf apPOL block inactive and mHTT-CaM PPI inh inactive.
COc1cc2c(cc1OC)C(C(=O)NCc1ccccn1)C1c3ccccc3CCN1C2=O (centres undefined) was read as Pf apPOL block inactive and mHTT-CaM PPI inh inactive.
`COc1ccc(C2CC(=O)C3=C(C2)Nc2ccccc2NC3c2ccc(C)s2)cc1OC` (centres undefined) gave Pf apPOL block inactive and mHTT-CaM PPI inh inactive.
Cc1cccc(NC(=O)C2CC(=O)N(CCc3c[nH]c4ccc(Cl)cc34)C2)c1 (centres undefined) was read as Pf apPOL block inactive and mHTT-CaM PPI inh 82.
`COc1ccc(Cl)cc1NC(=O)c1c(NCc2cccs2)sc2c1CCC2` gave Pf apPOL block inactive and mHTT-CaM PPI inh inactive.
COCCNC(=O)NCCC1CCN(S(=O)(=O)c2ccc(C)cc2)CC1 was read as Pf apPOL block inactive and mHTT-CaM PPI inh 55.
For COc1ccc(/C=C(\NC(=O)c2cccs2)C(=O)Nc2ccc(C(C)=O)cc2)cc1OC the results were Pf apPOL block inactive and mHTT-CaM PPI inh inactive.
CC(Oc1ccccc1)C(=O)NCCc1ccc(S(N)(=O)=O)cc1 (centres undefined) was read as Pf apPOL block 86.4 and mHTT-CaM PPI inh inactive.
O=C(c1csc(N2CCN(c3ccccc3)CC2)n1)N1CCOCC1 was read as Pf apPOL block inactive and mHTT-CaM PPI inh inactive.
For CCCCCNC(=O)c1c(O)c2cccc3c2n(c1=O)CC3 the results were Pf apPOL block inactive and mHTT-CaM PPI inh inactive.
`Cc1ccc(Oc2ccc(-c3noc(-c4ccnn4C)n3)cc2)cc1` gave Pf apPOL block inactive and mHTT-CaM PPI inh inactive.
CCCCN(CCCNC(=O)CC(C(=O)N1CCc2ccccc21)n1ccnc1)c1ccccc1 (centres undefined) was read as Pf apPOL block inactive and mHTT-CaM PPI inh 77.
Screening Brc1ccc2[nH]c3nc4ccccc4nc3c2c1 returned Pf apPOL block inactive and mHTT-CaM PPI inh inactive.
For COc1ccc(N=C2C(=O)Nc3ccc(Br)cc32)cc1 the results were Pf apPOL block inactive and mHTT-CaM PPI inh inactive.
For CCOc1ccc(CNC(=O)CN2C(=O)C3CCCN3C(=O)c3cc(F)ccc32)cc1 (centres undefined) the results were Pf apPOL block inactive and mHTT-CaM PPI inh inactive.
`CCc1ccc(-n2c(C)nc3cc(C(=O)NCCN4CCOCC4)ccc32)cc1` gave Pf apPOL block inactive and mHTT-CaM PPI inh inactive.
COC(=O)Oc1ccc2c(=O)c(Oc3ccc(C)cc3)coc2c1 was read as Pf apPOL block inactive and mHTT-CaM PPI inh 80.0.
`CCNC(=O)c1cc2sc(C)cc2n1CC` gave Pf apPOL block inactive and mHTT-CaM PPI inh inactive.
For O=C(CN1C(=O)C(c2ccc(Cl)cc2)=NC12CCCCC2)Nc1cccc(F)c1 the results were Pf apPOL block inactive and mHTT-CaM PPI inh 76.
`CC(C)c1ccc(/C=C2/SC(N3CCCC3)=NC2=O)cc1` gave Pf apPOL block inactive and mHTT-CaM PPI inh inactive.
O=C(c1cccc(OCC2CCCN(C(=O)C3CC3)C2)c1)N1CCCCC1 (centres undefined) was read as Pf apPOL block inactive and mHTT-CaM PPI inh inactive.
Screening Cc1ccc(-c2c(C(=O)NCc3ccccn3)nc3ccccn23)cc1 returned Pf apPOL block inactive and mHTT-CaM PPI inh inactive.
Cc1cccc(NCC(O)Cn2c(C)c(C)c3ccccc32)c1C (centres undefined) was read as Pf apPOL block inactive and mHTT-CaM PPI inh 93.
O=[N+]([O-])c1cc(C(F)(F)F)ccc1N1CCc2ccccc21 was read as Pf apPOL block inactive and mHTT-CaM PPI inh 95.0.
Screening O=[N+]([O-])c1ccccc1CNc1ccc(F)c(Cl)c1 returned Pf apPOL block inactive and mHTT-CaM PPI inh inactive.
`Cc1nn(-c2ccc(C(=O)N3CCN(c4ccccn4)CC3)cc2)c2c1C(=O)CCC2` gave Pf apPOL block inactive and mHTT-CaM PPI inh inactive.
`O=[N+]([O-])c1ccc(-n2ncnc2-c2ccc(Cl)cc2Cl)cc1` gave Pf apPOL block inactive and mHTT-CaM PPI inh inactive.
For Cc1cccnc1NC(=O)c1csc(-c2cc3ccccc3[nH]2)n1 the results were Pf apPOL block inactive and mHTT-CaM PPI inh inactive.
`O=C(CN1CCN(C(=O)c2ccco2)CC1)Nc1c2c(nc3c1CCC3)CCCC2` gave Pf apPOL block inactive and mHTT-CaM PPI inh inactive.
Screening O=C(Cc1cccc(F)c1)N1CCCC(c2ccnc(-c3cccc(F)c3)n2)C1 (centres undefined) returned Pf apPOL block inactive and mHTT-CaM PPI inh inactive.
For Clc1ccc(-c2cn3nc(-c4ccccc4)sc3n2)cc1 the results were Pf apPOL block inactive and mHTT-CaM PPI inh inactive.
For CC1(C)CC(=O)C2=C(C1)N(c1ccc(Br)cc1F)C(N)=C(C#N)C2c1cccs1 (centres undefined) the results were Pf apPOL block inactive and mHTT-CaM PPI inh 52.
`O=C(Oc1ccc2c(c1)OC(=Cc1ccco1)C2=O)c1ccco1` gave Pf apPOL block inactive and mHTT-CaM PPI inh inactive.

Assay outcomes (PubChem)
